The full ranking holds about 18,000 sequences; the median of “log2 normalized intensity” is about 0.36, and the highest 2% start at about 7.3. Many of the other results were omitted from the sample, so the highest values are more common in it than they were.

This experiment has as its target T1, HNF4alpha8 (COS-7 nuclear extract) (Homo sapiens, UniProt P41235-5 1-452).
T1 sequence: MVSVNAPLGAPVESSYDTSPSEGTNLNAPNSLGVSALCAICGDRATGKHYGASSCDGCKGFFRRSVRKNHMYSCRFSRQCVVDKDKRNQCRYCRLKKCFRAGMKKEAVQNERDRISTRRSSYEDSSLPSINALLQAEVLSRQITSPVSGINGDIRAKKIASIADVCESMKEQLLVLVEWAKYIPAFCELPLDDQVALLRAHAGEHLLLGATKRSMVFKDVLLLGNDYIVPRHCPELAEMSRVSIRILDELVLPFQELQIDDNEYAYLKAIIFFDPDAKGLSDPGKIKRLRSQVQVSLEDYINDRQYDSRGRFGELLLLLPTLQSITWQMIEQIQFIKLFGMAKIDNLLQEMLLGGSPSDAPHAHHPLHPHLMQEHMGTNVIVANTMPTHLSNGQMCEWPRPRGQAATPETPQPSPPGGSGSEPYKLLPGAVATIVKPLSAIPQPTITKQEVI
The experiment can be described thus: protein-binding microarray; COS-7 nuclear extract on double-stranded Agilent 4x180k PBM; binding buffer, salt, pH and temperature not given in the material; high values mean tight binding. The note with it: chain copies: 2; label: 3' end of strand 1 on the slide; dsDNA, one strand shown. The gist of the method: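 Double-stranded oligonucleotides of ~60 nt, representing ~44,000 test sequences in quadruplicate, made up a custom Agilent SurePrint G3 4x180k array. Nuclear extracts from COS-7 cells transiently transfected by CaPO4 with a human HNF4α isoform expression vector were applied, and bound HNF4α was imaged at 2-µm resolution on an Agilent G2565CA scanner. Binding signal refers to the background-corrected, normalized gProcessedSignal output of Agilent software.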
Turning to “CCTGCACACCTGCCTTTGATCAGGGACCTTGCCTAGGGAGATTAGAGTATCGGTCGA”, the binding signal was 1.97 log2 normalized intensity.
Consider “TGCTTCCAAGTTATGCAGACCTTTGCCCTTGCCTAGGGAGATTAGAGTATCGGTCGA”, for which the binding signal was found to be 7.7 log2 normalized intensity.
For the sequence “GTCTCTCAGGCACAGCTCGACCTTTGACCTGCCTAGGGAGATTAGAGTATCGGTCGA”, the binding signal stood at 10 log2 normalized intensity.
For the sequence “TACTGGTTGAATGGACGGACAGGTAACGTAGCCTAGGGAGATTAGAGTATCGGTCGA”, the binding signal was determined as 0.899 log2 normalized intensity.
With “GTTTGCATTTTAACCTTTGGCTGGTAGAGCGCCTAGGGAGATTAGAGTATCGGTCGA”, the binding signal is 4.17 log2 normalized intensity.
In the case of “GATTGACTCAGGCATTCTGACCTTTGTCTCGCCTAGGGAGATTAGAGTATCGGTCGA”, the binding signal worked out at 7.94 log2 normalized intensity.
As for “GTGTGACCTTTGCCTTCTTGACATCTCTCTGCCTAGGGAGATTAGAGTATCGGTCGA”, the figure is 5.21 log2 normalized intensity; as for “TTCTTTTTTTTTTTTTTTTTTTTTTGAGATGCCTAGGGAGATTAGAGTATCGGTCGA”, 3.08 log2 normalized intensity.
The result for “CCCAGTATGAGCGGCGCTGACCCCGGGAGCGCCTAGGGAGATTAGAGTATCGGTCGA” reads 3.67 log2 normalized intensity; that for “AACTTTGTTTGAGTTCCAAAGTCCATGTTCGCCTAGGGAGATTAGAGTATCGGTCGA”, 7.61 log2 normalized intensity; that for “AATGGAGTTTGGTTTAAAGTTCAAGTCATAGCCTAGGGAGATTAGAGTATCGGTCGA”, 2.74 log2 normalized intensity.
The result for “TCACCTGCTCATTGACCCTTAGGCCAAGGCGCCTAGGGAGATTAGAGTATCGGTCGA” reads 3.1 log2 normalized intensity; that for “TCTGGGATGTTGGGAGGAGTGGACTTTGATGCCTAGGGAGATTAGAGTATCGGTCGA”, 6.84 log2 normalized intensity; that for “GAGAGGCTTATGCATGGGAGATCTTCAGTAGCCTAGGGAGATTAGAGTATCGGTCGA”, -0.357 log2 normalized intensity.
Regarding “CATACTTCTTCCTGTTTGACCTTCGAACCCGCCTAGGGAGATTAGAGTATCGGTCGA”, the binding signal came to 10.1 log2 normalized intensity.
The result for “AAACAATGACCTCTGCACCCTTCCCTGAGTGCCTAGGGAGATTAGAGTATCGGTCGA” reads 4.47 log2 normalized intensity; that for “CTGTGCTGCCCTTTGCCCTTTGGGAAGGGGGCCTAGGGAGATTAGAGTATCGGTCGA”, 6.59 log2 normalized intensity; that for “GGAATCTTGCCCTGTCGCCCAGGCTGGAATGCCTAGGGAGATTAGAGTATCGGTCGA”, 1.58 log2 normalized intensity.
The result for “AGCACCTGAAGAATTTGGACTTTGCACTAAGCCTAGGGAGATTAGAGTATCGGTCGA” reads 9.19 log2 normalized intensity; that for “TACCATGGGAGACCTCAGGGGTCATCAGATGCCTAGGGAGATTAGAGTATCGGTCGA”, 3.08 log2 normalized intensity.
Consider “CATCTTTGAGCTGGATGACCTTTGTCCTGGGCCTAGGGAGATTAGAGTATCGGTCGA”, for which the binding signal worked out at 9.19 log2 normalized intensity.
Regarding “TGATCTTTGAAACATAACAGCAACAACACAGCCTAGGGAGATTAGAGTATCGGTCGA”, the binding signal was 0.241 log2 normalized intensity.
The result for “CCCATCGACCTTTGCTCCCGACTCTGAGGCGCCTAGGGAGATTAGAGTATCGGTCGA” reads 5.95 log2 normalized intensity; that for “CTGAGGAAGTGCTGACCTTTGGTCTAAACCGCCTAGGGAGATTAGAGTATCGGTCGA”, 6.93 log2 normalized intensity; that for “TGCCTGCAGGAGAGAGCAAAGTCCACGCATGCCTAGGGAGATTAGAGTATCGGTCGA”, 6.82 log2 normalized intensity.
The result for “GGACTTTGAACCTTGGGTCTGTAATCTCACGCCTAGGGAGATTAGAGTATCGGTCGA” reads 7.84 log2 normalized intensity.
Consider “TACTTAGTGTTTTATGTGTATTTACTTATTGCCTAGGGAGATTAGAGTATCGGTCGA”, for which the binding signal stood at 1.74 log2 normalized intensity.
The result for “CTCATGTGGTCCTAAGACTGACCTTTGATCGCCTAGGGAGATTAGAGTATCGGTCGA” reads 10.6 log2 normalized intensity.
The result for “TCAGGTGTTGCTCTCTTGCCATTCGTGGATGCCTAGGGAGATTAGAGTATCGGTCGA” reads 0.994 log2 normalized intensity; that for “CAGTTTGACCTTTGCATTCTTACCCAAGCCGCCTAGGGAGATTAGAGTATCGGTCGA”, 5.1 log2 normalized intensity; that for “GCCCTTTGCCCTTTGCCCAACCCTCTCCCAGCCTAGGGAGATTAGAGTATCGGTCGA”, 6.2 log2 normalized intensity.
The result for “TGAACTATTGAACCACCAGATAGAGCTTTTGCCTAGGGAGATTAGAGTATCGGTCGA” reads 0.654 log2 normalized intensity.
“AATGTTTGTAGGGACTTTGACCCCTAAAACGCCTAGGGAGATTAGAGTATCGGTCGA”: the binding signal came to 9.59 log2 normalized intensity.
The result for “AACAAAGGTCGGTGGTATGTGTGTGCTTTAGCCTAGGGAGATTAGAGTATCGGTCGA” reads 2.2 log2 normalized intensity; that for “GTTGGGCAGAAGGTGTTTCAGATGGACCAAGCCTAGGGAGATTAGAGTATCGGTCGA”, 1.98 log2 normalized intensity; that for “ATTAGAGAACATGTACTTTGTACTGCTTATGCCTAGGGAGATTAGAGTATCGGTCGA”, 4.99 log2 normalized intensity.
As for “GCAAAGGTCAGCTCATTCCCTAGGGCTCGGGCCTAGGGAGATTAGAGTATCGGTCGA”, the figure is -0.991 log2 normalized intensity; as for “CTTGTCTTATCAGCAGGGTCTTTTTGACCTGCCTAGGGAGATTAGAGTATCGGTCGA”, 4.79 log2 normalized intensity.
Regarding “TTGTTTAGGTACAAAGTCCATTGGAAGCCAGCCTAGGGAGATTAGAGTATCGGTCGA”, the binding signal was found to be 6.42 log2 normalized intensity.
The result for “GGACCTGAGGCTTTTGAGTCAATAATGGACGCCTAGGGAGATTAGAGTATCGGTCGA” reads 1.38 log2 normalized intensity; that for “GGGTAACTGACCTTGTTGCCCACCCCCCAAGCCTAGGGAGATTAGAGTATCGGTCGA”, 5.8 log2 normalized intensity; that for “CATGGACTTTGAACCAAGATATGCTAACATGCCTAGGGAGATTAGAGTATCGGTCGA”, 5.27 log2 normalized intensity.
Take “TGCACTTTGCCCTCTCTTCAGCACCTTTTAGCCTAGGGAGATTAGAGTATCGGTCGA”: the binding signal stood at 5.26 log2 normalized intensity.
As for “GTCCCAGGGCAAAGGTCACCAGCTAAGCTGGCCTAGGGAGATTAGAGTATCGGTCGA”, the figure is 6.21 log2 normalized intensity; as for “TTTGACATCACCTAACTTGTGGCTGGGTGAGCCTAGGGAGATTAGAGTATCGGTCGA”, 1.15 log2 normalized intensity.

(Values after publication PMC10726135, “HNF4α isoforms regulate the circadian balance between carbohydrate and lipid metabolism in the liver”.)
